# Inconclusive results are not listed. Unmarked numbers belong to inactive results. Active and inactive are the calls of the source. Calls follow the shape of the dose curve; as a rule, active = well fitted inhibition curve with a large enough effect; inconclusive = small, poorly fitted or top-dose-only effect; inactive = no such curve, though single readings can be large or run the other way.
# Target: Retinaldehyde dehydrogenase 3 (Homo sapiens) (UniProt P47895)
# Assay: qHTS for Inhibitors of the Aldehyde Dehydrogenase Family (ALDH1A3) Primary screen (AID 2061315);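 also: plate controls were DMSO vehicle for no effect and reference inhibitor for full effect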
# Settings: ALDH inhibition qHTS; series mostly up to 56 µM; activity change, negative = inhibition: at the top concentration
Compound,"activity change, negative = inhibition",Potency
O=C(OCC#CCSc1nnc(-c2cccc3ccccc23)o1)c1sccc1Cl,-2.33%,
Cc1nc(NC2CCCCC2)c2nc(-c3ccccc3)n(CC3CCN(C)CC3)c2n1,8.96%,
O=C(Nc1ccc(Cl)c(Cl)c1)Nc1nnc(-c2cccnc2)s1,5.54%,
O=C(O)c1cccc(-c2cccc(-c3nn4c(=O)cc(N5CCNCC5)nc4s3)c2)c1,4.97%,
CCOc1ccc(CCN(C)C(=O)c2cc3sccc3n2Cc2ccccc2)cc1OCC,-5.87%,
O=C(NC1CCCc2c1cnn2-c1ccc(F)cc1F)C1CCCCN1 (configuration not stated),-10.8%,
CN(CCc1ccco1)c1ncnc2ccc(-c3ccc4c(c3)OCO4)cc12,-2.72%,
NC(=O)C1CCN(c2nc(-c3ccccc3Cl)cs2)CC1,-8.02%,
Cc1ccc(-c2ccc(=O)n(CC(=O)N(C)[C@H](C)c3ccccc3)n2)cc1,-13.6%,
Cc1ccc(NS(=O)(=O)c2ccc3c(c2)N(C)CCO3)cc1C,-8.21%,
Cc1ccc(NC(=O)CN2C(=O)N/C(=C\c3cccn3-c3cccc(C(=O)O)c3)C2=O)cc1,,inactive
Cc1ccc(CC(=O)Nc2nc(-c3ccc4c(c3)CCN4C(=O)c3ccccc3C)c(C)s2)cc1C,14.9%,
CCC1CCCN(C(=O)CC(c2ccc3c(c2)OCO3)c2c(O)cc(OC)cc2OC)C1 (configuration not stated),-26.5%,
O=S(=O)(Nc1nccs1)c1ccc(Nc2nc(-c3ccccc3)cs2)cc1,4.76%,
O=C(O)CNC(=O)CNC(=O)CNC(=O)CSC(=O)c1ccccc1,0.0602%,
CC(=O)NC(c1cc(Cl)c2cccnc2c1O)C(C)C (configuration not stated),-19.7%,
Cc1cc(NS(=O)(=O)c2cc3c(cc2F)NC(=O)CC3)ccc1Cl,,inactive

# — PubChem BioAssay (NCATS)
